Data as given in PubChem BioAssay AID1347420 (Sanford-Burnham Center for Chemical Genomics, 2020).
Among all 1,300 compounds or so, about 980 (75%) were called active. Inconclusive results (about 4%) are left out. Some of the results follow. Values without a mark were called inactive.

target: Sulfhydryl oxidase 1 (Homo sapiens) (UniProt O00391); assay: QSOX1 enzyme inhibitors, primary screen, biochemical, HyperBlu H2O2 luminescence, HTS (AID 1347420); settings: recombinant QSOX1, HyperBlu H2O2 luminescence; at 12.5 µM; active compounds read high; active = any value above zero; note: values above 100% were filed as inconclusive
Sequence (O00391 whole entry, looked up): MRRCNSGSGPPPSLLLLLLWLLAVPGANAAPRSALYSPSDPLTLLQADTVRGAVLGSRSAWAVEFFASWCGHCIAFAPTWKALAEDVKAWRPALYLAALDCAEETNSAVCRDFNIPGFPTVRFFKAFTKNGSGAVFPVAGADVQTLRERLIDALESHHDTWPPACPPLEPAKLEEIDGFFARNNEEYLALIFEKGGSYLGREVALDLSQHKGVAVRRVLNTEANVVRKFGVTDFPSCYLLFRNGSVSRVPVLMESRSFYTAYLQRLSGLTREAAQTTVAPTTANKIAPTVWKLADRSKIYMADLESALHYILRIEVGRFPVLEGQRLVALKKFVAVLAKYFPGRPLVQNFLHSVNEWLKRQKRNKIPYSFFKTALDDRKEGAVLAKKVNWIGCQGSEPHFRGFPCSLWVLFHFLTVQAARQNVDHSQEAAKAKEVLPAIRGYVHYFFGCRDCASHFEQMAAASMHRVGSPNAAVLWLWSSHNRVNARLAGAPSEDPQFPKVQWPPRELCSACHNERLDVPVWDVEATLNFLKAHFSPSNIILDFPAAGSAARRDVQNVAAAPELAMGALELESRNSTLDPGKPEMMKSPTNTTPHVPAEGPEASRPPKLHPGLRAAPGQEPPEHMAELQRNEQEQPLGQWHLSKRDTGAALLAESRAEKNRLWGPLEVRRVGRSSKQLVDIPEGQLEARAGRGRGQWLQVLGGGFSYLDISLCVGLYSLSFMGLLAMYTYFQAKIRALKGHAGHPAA

How did the inhibition turn out when `NCCCNCCCCNCCCN` was run?
Its inhibition is 19.3% (active).

Which inhibition does the source give for `OC(CN1CCC(Cc2ccc(F)cc2)CC1)c1ccc(Cl)cc1` (stereo unspecified) here?
The inhibition was 1.3% (active).

How did the inhibition turn out when `CCC(=O)N1CCN(C(=O)c2ccccc2)CC1` was run?
Its inhibition is 3.1% (active).

For `CC(C)NCC(O)COc1ccc(CC(N)=O)cc1` (stereo unspecified), which inhibition is on record?
The inhibition was 7.4% (active).

`CCCC1O[C@@H]2C[C@H]3[C@@H]4CCC5=CC(=O)C=C[C@]5(C)[C@H]4[C@@H](O)C[C@]3(C)[C@]2(C(=O)CO)O1` (stereo partly specified) was tested. Which inhibition did it give?
Its inhibition is 4.1% (active).

With `CC(C)C(=O)Nc1ccc([N+](=O)[O-])c(C(F)(F)F)c1` as the compound, how does the inhibition read?
Its inhibition is 4.7% (active).

Which inhibition does the source give for `COC(=O)C1=C(C)NC(C)=C(C(=O)OCCN(C)Cc2ccccc2)C1c1cccc([N+](=O)[O-])c1` (stereo unspecified) here?
Its inhibition is 6.8% (active).

`CCN(CC)CCNC(=O)c1ccc(NC(C)=O)cc1` was tested. Which inhibition did it give?
Its inhibition is -4.7%.

Which inhibition does the source give for `NC(CO)C(=O)NNCc1ccc(O)c(O)c1O` (stereo unspecified) here?
The inhibition was 24.2% (active).

How did the inhibition turn out when `CC(C)(CO)Cc1cc(C(C)(C)C)c(O)c(C(C)(C)C)c1` was run?
The inhibition was -2.3%.

With `CCCCCCC(=O)OC1CC(C)(C)NC(C)(C)C1` as the compound, how does the inhibition read?
The inhibition was -7.9%.

For `NCC(O)(CS(=O)(=O)O)c1ccc(Cl)cc1` (stereo unspecified), which inhibition is on record?
The inhibition was -0.3%.

Which inhibition does the source give for `CC1=C(/C=C/C(C)=C/C=C/C(C)=C/C(=O)Nc2ccc(O)cc2)C(C)(C)CCC1` here?
The inhibition was 29.7% (active).

Which inhibition does the source give for `C[C@]12CCC(=O)C=C1CC[C@@H]1[C@@H]2C(=O)C[C@@]2(C)[C@H]1CC[C@]2(O)C(=O)CO` here?
The inhibition was -1.4%.

Which inhibition does the source give for `N#Cc1cc2nc(O)c(O)nc2cc1[N+](=O)[O-]` here?
Its inhibition is 69.8% (active).

For `COc1ccccc1N1CCN(CCN(C(=O)C2CCCCC2)c2ccccn2)CC1`, which inhibition is on record?
Its inhibition is 40.4% (active).

`CC1CCN(CC[C@H]2CCCN2S(=O)(=O)c2cccc(O)c2)CC1` was tested. Which inhibition did it give?
Its inhibition is 2.8% (active).

`NC12CC3CC(CC(C3)C1)C2` was tested. Which inhibition did it give?
Its inhibition is 33.3% (active).

For `C[C@]12C=CC(=O)C=C1CC[C@@H]1C2=CC[C@]2(C)[C@@H](C(=O)CN3CCN(c4cc(N5CCCC5)nc(N5CCCC5)n4)CC3)CC[C@@H]12`, which inhibition is on record?
Its inhibition is 21.5% (active).

How did the inhibition turn out when `NC(CCCP(=O)(O)O)C(=O)O` (stereo unspecified) was run?
The inhibition was 4% (active).

Which inhibition does the source give for `CSC(=N)N` here?
The inhibition was 14.1% (active).

`C[C@H](CS)C(=O)N1CCC[C@H]1C(=O)O` was tested. Which inhibition did it give?
Its inhibition is -8.3%.

With `CN[C@H](CC(C)C)C(=O)N[C@H]1C(=O)N[C@@H](CC(N)=O)C(=O)N[C@H]2C(=O)N[C@H]3C(=O)N[C@H](C(=O)N[C@H](C(=O)O)c4cc(O)cc(O)c4-c4cc3ccc4O)[C@H](O)c3ccc(c(Cl)c3)Oc3cc2cc(c3O[C@@H]2O[C@H](CO)[C@@H](O)[C@H](O)[C@H]2O[C@H]2C[C@](C)(N)[C@H](O)[C@H](C)O2)Oc2ccc(cc2Cl)[C@H]1O` as the compound, how does the inhibition read?
Its inhibition is -8.2%.

With `NC[C@H]1O[C@@H](n2cnc3c(N)ncnc32)[C@H](O)[C@@H]1O` as the compound, how does the inhibition read?
The inhibition was 16.1% (active).

Which inhibition does the source give for `O=C(O)C1=CCNCC1` here?
Its inhibition is 0.2% (active).

Which inhibition does the source give for `CCNc1nc2c(ncn2[C@H]2C[C@H](O)[C@@H](CO)O2)c(=O)[nH]1` here?
The inhibition was -2.5%.

With `Cc1ccc(O)c(N=Nc2ccccc2)n1` as the compound, how does the inhibition read?
Its inhibition is 30.2% (active).

Which inhibition does the source give for `Cc1[nH]c(=O)c(C#N)cc1-c1ccncc1` here?
The inhibition was 15.5% (active).

How did the inhibition turn out when `CC(C)NC[C@H](O)c1ccc(O)c(O)c1` was run?
Its inhibition is 38.5% (active).

`Fc1ccc(C(OCCCc2cnc[nH]2)c2ccc(F)cc2)cc1` was tested. Which inhibition did it give?
The inhibition was 10.8% (active).

`Nc1nc(N)c2nc(CNc3ccc(C(=O)NC(CCC(=O)O)C(=O)O)cc3)cnc2n1` (stereo unspecified) was tested. Which inhibition did it give?
Its inhibition is 34.3% (active).

For `CN1CCN(CC(=O)N2c3ccccc3C(=O)Nc3cccnc32)CC1`, which inhibition is on record?
The inhibition was -3.2%.

`Cc1nc2n(c(=O)c1CCN1CCC(c3noc4cc(F)ccc34)CC1)CCCC2O` (stereo unspecified) was tested. Which inhibition did it give?
The inhibition was 0%.

How did the inhibition turn out when `CCCCCCCCCCC(C)(C)C(=O)Nc1c(OC)cc(OC)cc1OC` was run?
Its inhibition is 15.9% (active).

For `CCc1cccc(N(C)C(N)=Nc2cccc3ccccc23)c1`, which inhibition is on record?
Its inhibition is -10.9%.

`Cn1cc(C(F)(F)F)nc1-c1ccc(OCC(O)CNCCOc2ccc(O)c(C(N)=O)c2)cc1` (stereo unspecified) was tested. Which inhibition did it give?
The inhibition was 45.1% (active).

`CCN(CC)CCOC(=O)c1cc(Cl)c(N)cc1OC` was tested. Which inhibition did it give?
Its inhibition is 7.6% (active).

How did the inhibition turn out when `CNC(=O)[C@H]1O[C@@H](n2cnc3c(NCc4cccc(I)c4)ncnc32)C(O)[C@H]1O` (stereo partly specified) was run?
The inhibition was 14% (active).

`CC(C)C[C@H](NC(=O)[C@@H](O)[C@H](N)Cc1ccccc1)C(=O)O` was tested. Which inhibition did it give?
The inhibition was 0.9% (active).

For `O=C(c1ccc2c(c1)OCCO2)N1CCCCC1`, which inhibition is on record?
Its inhibition is 5.6% (active).

Which inhibition does the source give for `COc1ccccc1N1CCN(CCCNc2c(C)c(=O)n(C)c(=O)n2C)CC1` here?
Its inhibition is 16.8% (active).

With `CN1[C@@H](CC(=O)c2ccccc2)CCC[C@H]1C[C@H](O)c1ccccc1` as the compound, how does the inhibition read?
The inhibition was 15.5% (active).

How did the inhibition turn out when `N[C@@H](Cc1cnc[nH]1)C(=O)O` was run?
Its inhibition is -5.8%.

Which inhibition does the source give for `CCCNCC(O)COc1ccccc1C(=O)CCc1ccccc1` (stereo unspecified) here?
The inhibition was 9.1% (active).

`CCC1(c2ccccc2)C(=O)NCNC1=O` was tested. Which inhibition did it give?
The inhibition was -13.9%.

`CC(=O)[C@]1(O)Cc2c(O)c3c(c(O)c2[C@@H](O[C@H]2C[C@H](N)[C@H](O)[C@H](C)O2)C1)C(=O)c1ccccc1C3=O` was tested. Which inhibition did it give?
Its inhibition is 50.8% (active).

For `NCCCCCC(=O)O`, which inhibition is on record?
The inhibition was 40% (active).

Which inhibition does the source give for `C=C[C@H]1CN2CC[C@@H]1C[C@H]2[C@@H](O)c1ccnc2ccc(OC)cc12` here?
The inhibition was -2.4%.

`Nc1nnc(-c2cccc(Cl)c2Cl)c(N)n1` was tested. Which inhibition did it give?
The inhibition was 4.9% (active).

How did the inhibition turn out when `NC(=O)c1cc[n+](CC2=C(C(=O)O)N3C(=O)[C@@H](NC(=O)[C@@H](c4ccccc4)S(=O)(=O)[O-])[C@H]3SC2)cc1` was run?
The inhibition was 14.6% (active).

Which inhibition does the source give for `C[C@@H]1C(=O)NC2=Nc3cccc(Cl)c3CN21` here?
Its inhibition is 3.4% (active).

How did the inhibition turn out when `O=C1C2C=CC=CC2=NC(=S)N1CCN1CCC(=C(c2ccc(F)cc2)c2ccc(F)cc2)CC1` (stereo unspecified) was run?
The inhibition was 4.1% (active).

How did the inhibition turn out when `CC(=O)O[C@H]1C(=O)[C@@]2(C)C([C@H](OC(=O)c3ccccc3)[C@]3(O)C[C@H](OC(=O)[C@H](O)[C@@H](NC(=O)c4ccccc4)c4ccccc4)C(C)=C1C3(C)C)[C@]1(OC(C)=O)CO[C@@H]1C[C@@H]2O` (stereo partly specified) was run?
Its inhibition is -4.9%.

`Cc1ccccc1/C=C/C1=NCCN1` was tested. Which inhibition did it give?
The inhibition was -1.6%.

For `CCCCCCCC/C=C\CCCCCCCC(=O)NCCc1ccc(O)c(O)c1`, which inhibition is on record?
Its inhibition is 1.1% (active).

With `c1cnc2c(c1)ccc1cccnc12` as the compound, how does the inhibition read?
The inhibition was 9.8% (active).

With `O=[N+]([O-])c1ccc2c(c1)S(=O)(=O)C=C2` as the compound, how does the inhibition read?
Its inhibition is 39.1% (active).

For `O=C(c1ccccc1)c1ccc2n1CCC2C(=O)O` (stereo unspecified), which inhibition is on record?
The inhibition was 12.6% (active).

Which inhibition does the source give for `Cc1nc2sccn2c(=O)c1CCN1CCC(=C(c2ccccc2)c2ccc(F)cc2)CC1` here?
Its inhibition is 2.9% (active).

For `O=C1/C(=C/c2ccsc2)CC/C1=C\c1cccs1`, which inhibition is on record?
The inhibition was 17.5% (active).

With `c1ccc(CN2CCC3(CCCc4ccccc43)CC2)cc1` as the compound, how does the inhibition read?
The inhibition was -10.4%.

Which inhibition does the source give for `Cc1cccc(C)c1OCC(C)N` (stereo unspecified) here?
Its inhibition is -6%.

With `C=C1C[C@@]23CC[C@H]4[C@@](C)(CCC[C@@]4(C)C(=O)O)[C@@H]2CC[C@]1(O)C3` as the compound, how does the inhibition read?
The inhibition was 9% (active).

With `Nc1ncnc2c1ncn2[C@@H]1O[C@H](CO)[C@H](O)C1O` (stereo partly specified) as the compound, how does the inhibition read?
The inhibition was 13.8% (active).

Which inhibition does the source give for `O=c1onc2n1-c1cc(Br)ccc1OC2` here?
The inhibition was 5.7% (active).

Which inhibition does the source give for `C/C(=C\c1ccc(C(=O)O)cc1)c1ccc2c(c1)C(C)(C)CCC2(C)C` here?
Its inhibition is 5.8% (active).

With `O=C(O)C1CN(CCCP(=O)(O)O)CCN1` (stereo unspecified) as the compound, how does the inhibition read?
Its inhibition is 37% (active).

Which inhibition does the source give for `NCC(O)c1ccc(O)c(O)c1` (stereo unspecified) here?
Its inhibition is 43.6% (active).

With `C[C@@]1(C2CCCC2)Cc2cc(OCC(=O)O)c(Cl)c(Cl)c2C1=O` as the compound, how does the inhibition read?
The inhibition was 18.3% (active).

For `CC(C)(C)c1ccc(C(O)CCCN2CCC(C(O)(c3ccccc3)c3ccccc3)CC2)cc1` (stereo unspecified), which inhibition is on record?
The inhibition was 6.1% (active).

`Cc1cn([C@H]2C=C[C@@H](CO)O2)c(=O)[nH]c1=O` was tested. Which inhibition did it give?
The inhibition was 21.2% (active).
